The whole screen tested about 53,000 sequences, of which about 3,700 (7%) were called active.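 The calls were made as follows: active = gene knockdowns whose robust z-score for IL-1 alpha signal is at least 2 or at most -2, so actives lie on both sides; inactive = the rest.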 Only a selection was taken, and actives are over-represented in it overall.

Experimental findings from PubChem BioAssay AID1508600 (Functional Genomics Laboratory (NCATS/FGL), 2020) are described below.

A short description of this assay: Components of the Cytosolic LPS Sensing Pathway: Gene Identification via Genome-wide siRNA Screen.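 Also: robust z of the log signal after scaling to non-targeting control siRNA wells of the plate.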 The settings on record: RAW264.7 macrophages, IL-1a HTRF, actives lie on both sides, screened at 100 nM (by protocol), cells primed 5 h with Pam3CSK4 first. Summed up:
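RAW264.7; siRNA 100 nM final, RNAiMAX, 48h 37 degrees C; Pam3CSK4 5 h; LipidA + TransIT-TKO 24 h; IL-1a HTRF; CellTiter-Glo viability; robust z vs negative-control median.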
For the sequence GGAGGGAAGAAACAAUCUATT against Rnf40, the z-score is 0.497 (inactive).

For GGCGCAAGUUUGAUUUUGATT against Gigyf1, the z-score is 1.23 (inactive).

As to GCUACUGCAGUAUACAUUGTT against Olfr869, the z-score is 2.21 (active).

For the sequence “GCAGGAUGCAGCGAUAGUUTT against Slc2a6”, the z-score was -0.952 (inactive).

As to GGUUGUUGGAAAAAUAGAUTT against Tmem175, the z-score is -0.0383 (inactive).

GGAACGAAGUCUGAAACACTT against A730018C14Rik: the z-score was -1.89 (inactive).

Regarding GGAUCAGGAAGGAUUCGGATT against Zfp84, the z-score is -1.01 (inactive).

CCUUCCUACCGGAGAAUGATT against Capn6: the z-score is -0.341 (inactive).

Take GCACCUUUGAGUGCAACAUTT against Rnf185: the z-score was -2.37 (active).

In the case of GCCAAGGGUUUGAAAGCCATT against Tpm1, the z-score is -0.949 (inactive).

CCUCUUAUUCAGAAUGUCCTT against Bnc2: the z-score is 0.451 (inactive).

In the case of GGAUCUGAGCCUUAACAAGTT against Lpcat3, the z-score was 2.92 (active).

GGCCAGAACUUAAAUUUUCTT against Nbr1: the z-score is 0.658 (inactive).

Turning to CGGUCUGCUCUACAUUGUCTT against Nek4, the z-score was 1.39 (inactive).

On to CCAUUAUUGGCCCAUGCUCTT against Babam1, for which the z-score is -2.75 (active).

Turning to GCCAUUAUAUAGUCCUACCTT against Klf1, the z-score was 0.719 (inactive).

On to GGAAACCUACCAAGAAACGTT against Fam234a, for which the z-score was -0.293 (inactive).

With GCACAGGUGAGCUCUUUGATT against Nudt10, the z-score was -1.12 (inactive).

Consider GGAUGCAGAGACCUAUUUCTT against Cacng5, for which the z-score is -0.158 (inactive).

For the sequence GGAAAGUUUGCACUGUAAATT against Tiam2, the z-score was -0.207 (inactive).

As to GGUCAUUGAGCUGAUGGACTT against Elovl1, the z-score was 4.34 (active).

As to CCCUAUUUGUCAGCGGUCUTT against Rbpms, the z-score is -1.94 (inactive).

Consider GGGUUCAAGAUAUCAAGUATT against 4933434E20Rik, for which the z-score was 1.23 (inactive).

Take GGGAGAAUUGUAGAUUAUUTT against Myo10: the z-score was 0.475 (inactive).

As for GGAGCUGAUAGGACUGAUGTT against Snap47, the z-score was 2.16 (active).

As for CCCAUUAGAUGCUGAAUAUTT against Stmn1, the z-score was 0.139 (inactive).

On to GGAGUGUGUGCUUUUAAAATT against Rabggta, for which the z-score is 0.248 (inactive).

For GCUGCCUCUUUCUUUGCUUTT against Pllp, the z-score is -0.769 (inactive).

In the case of GGAUAUGCUGUGAAGUAUUTT against Plekhf2, the z-score was 1.68 (inactive).

Regarding GGGCUAUAUAUAUUUCCACTT against Asns, the z-score was 2.75 (active).

Turning to GCUGGUGCAUUACUGAGGUTT against Olfr69, the z-score was 0.434 (inactive).

With GGCCUGGAUGGAAAUUUGCTT against Fabp4, the z-score is -0.851 (inactive).

For the sequence GGAGAACUUAAAGCACAAUTT against Plxnb1, the z-score is 0.179 (inactive).

Regarding GGUCACCUCAAUAAACUCUTT against Myl7, the z-score is 0.228 (inactive).

For the sequence GGCAUUGGAUCUUCAUUUUTT against Slc18a1, the z-score was 2.35 (active).

Consider GGAACUGGACUUAUUCCACTT against Wnt5b, for which the z-score was 0.652 (inactive).

For GGAGAUGGCCGACUUCUAUTT against Coa8, the z-score is 0.934 (inactive).

In the case of CGAACUUGUACAGAAGAAUTT against Slfn3, the z-score was -0.311 (inactive).

With GCUGCCUCUCACCAAGUAUTT against Creb3l3, the z-score was -1.43 (inactive).

Regarding GGUUCUUGCUGAGAGCAUGTT against Rft1, the z-score is 0.943 (inactive).

For the sequence GGUCUGAUAACUCUGGAGGTT against Snf8, the z-score was -0.0859 (inactive).

For the sequence GGGAGGAGAGUGAUUGAGATT against A730013G03Rik, the z-score was 0.682 (inactive).

For the sequence GCUGGUAUGACCAAGAGAATT against Mutyh, the z-score is 0.679 (inactive).

As to GGCAGAGUGCUGACUUCAUTT against Coq8a, the z-score was 3.86 (active).

Take GGCAAAAAUUUUUUCAUGCTT against Abcb4: the z-score is -0.47 (inactive).

Regarding GGUCAAUUCCCAUACCCUGTT against Tfr2, the z-score is -1.23 (inactive).

Take GCUGGAAGAAAACUUCUAUTT against Jade2: the z-score was 2.49 (active).

Take GGGCAAAGGGAGUGACAAATT against Skp2: the z-score was -1.95 (inactive).

GGUAUCUACCAGUACGAGATT against Izumo4: the z-score was -1.59 (inactive).

For the sequence GGACCUGAAUAAGACUAUUTT against Lgmn, the z-score was -0.429 (inactive).

With GCGACAGAGGAAGCUUGUUTT against Mak16, the z-score is 0.634 (inactive).

On to GGCUUAUCAUAUGAAGACATT against Aplp2, for which the z-score was 2.33 (active).

As to GGAUCAUGUCAUCACAAAATT against Fzd3, the z-score was -0.319 (inactive).

Regarding GCACUAAAGGGCUUUUCAUTT against Serping1, the z-score was 0.912 (inactive).

For GGAAAAAGCCAAGCUCAUCTT against Syt3, the z-score is -1.5 (inactive).

On to GGCUGAGGCUGUGAAGAAGTT against Igfbp5, for which the z-score is -0.659 (inactive).

For the sequence GCGAUUCCUAGAGCUGAGCTT against Git1, the z-score is -2.5 (active).

Regarding GAAGCGAUGCUCAGAUCCATT against Serpina1d, the z-score was 0.136 (inactive).

Consider GGAAAACACGUUCACUAUATT against Elp2, for which the z-score is 0.021 (inactive).

Regarding CCCAUUGGAACUGCUGUAATT against Metrnl, the z-score was 0.932 (inactive).

Take GGGUUUCUUACUGAAGAAATT against Mindy2: the z-score is -1.43 (inactive).

As to GGCCAGAAUAUCAUCGUCATT against Rbks, the z-score was -0.163 (inactive).

For GCUUCGAUACCUUCAAACCTT against Stom, the z-score is -3.7 (active).

For the sequence GCUUGAUUAGGUAGGAAUATT against Stk32a, the z-score is -0.388 (inactive).

For GGCAUUGGAAUAAAAUUUGTT against Rfk, the z-score is 0.267 (inactive).

“GGGCAACGAGCUGUUCAAATT against Unc45a”: the z-score was 1.71 (inactive).

On to GGCUUUAUAUGAAACUCCUTT against Acrv1, for which the z-score is -2.01 (active).

As for GGAAAACAAGACUUCAAUCTT against Gypa, the z-score is 0.369 (inactive).

Consider GGAAAGGAUAAAGUAUAUCTT against Aspm, for which the z-score is -0.0167 (inactive).
